From PubChem BioAssay (NCI)
About 83,000 compounds went through this panel and 20% of them were active in at least one assay; those are over-represented in the sample as a whole.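 48-hour exposure, single concentration, 96-well plates; percent growth endpoint where 0 means no net growth. Active: below 10.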 Unmarked numbers belong to inactive results. Calls of active or inactive are those of the source.

Key:
Experiment in all cases: NCI-60 one-dose screen, 48 h (100 = growth as untreated, 0 = no growth, -100 = all killed)
Conditions in all cases: 10 µM unless noted
NCI-H23 lung = tested on: NCI-H23 lung
NCI-H226 lung = tested on: NCI-H226 lung
NCI-H322M lung = tested on: NCI-H322M lung
HOP-62 NSCLC = tested on: HOP-62 NSCLC
NCI-H460 lung = tested on: NCI-H460 lung
HOP-92 NSCLC = tested on: HOP-92 NSCLC
NCI-H522 lung = tested on: NCI-H522 lung
A549/ATCC NSCLC = tested on: A549/ATCC NSCLC
786-0 renal = tested on: 786-0 renal
COLO 205 colon = tested on: COLO 205 colon
DU-145 prostate = tested on: DU-145 prostate
K-562 leukemia = tested on: K-562 leukemia
MALME-3M melanoma = tested on: MALME-3M melanoma
MDA-MB-231 breast = tested on: MDA-MB-231 breast
RXF 393 renal = tested on: RXF 393 renal
SF-268 CNS = tested on: SF-268 CNS
SF-295 CNS = tested on: SF-295 CNS
UACC-257 melanoma = tested on: UACC-257 melanoma
M14 melanoma = tested on: M14 melanoma
SF-539 CNS = tested on: SF-539 CNS

SMILES	growth (NCI-H23 lung)	growth (NCI-H226 lung)	growth (NCI-H322M lung)	growth (HOP-62 NSCLC)	growth (NCI-H460 lung)	growth (HOP-92 NSCLC)	growth (NCI-H522 lung)	growth (A549/ATCC NSCLC)	growth (786-0 renal)	growth (COLO 205 colon)	growth (DU-145 prostate)	growth (K-562 leukemia)	growth (MALME-3M melanoma)	growth (MDA-MB-231 breast)	growth (RXF 393 renal)	growth (SF-268 CNS)	growth (SF-295 CNS)	growth (UACC-257 melanoma)	growth (M14 melanoma)	growth (SF-539 CNS)
CC(C)Nc1ccc(Nc2ccc(NC(C)C)cc2)cc1	25.9%	51.8%	84.6%	76.4%	24.7%	72.6%	35.2%	40.9%	66%	25.8%	63.1%	24.6%	35.8%	33.3%	77.5%	63.5%	67.6%	23.7%	72%	–
CCCCC(CCc1ccc([N+](=O)[O-])cc1)(C(C)=O)C(=O)OCC (stereo not given)	95.7%	89.7%	108%	102%	105%	91.5%	104%	100%	98.2%	111%	102%	99.7%	–	98.2%	85.8%	95.9%	99.2%	99.1%	96.7%	94.7%
NNc1ccc(Cl)cc1Cl	82.7%	86.3%	77.3%	64.9%	97.5%	55.2%	53.6%	82.9%	86.5%	91.5%	108%	13.4%	104%	–	102%	71.7%	76.6%	–	–	94.5%
CCCCCCCCC(=O)OCCCC(CCC(CCC1CCCO1)OC(=O)CCCCCCCC)OC(=O)CCCCCCCC (stereo not given)	104%	104%	102%	95.6%	111%	99%	70.8%	104%	97%	111%	106%	115%	109%	–	107%	95.7%	94.4%	99.9%	111%	97.3%
CCOC(=O)C1=C(C(=O)c2ccccc2)C(c2cccc([N+](=O)[O-])c2)C(C(=O)c2ccccc2)=C(C(=O)OCC)N1	86.3%	84.9%	94.1%	93%	98.8%	85.6%	83.5%	95.3%	93.9%	114%	97%	21.5%	93.1%	–	79.3%	93.9%	90.2%	105%	89.9%	95.7%
O=C/C=C/c1ccc([N+](=O)[O-])cc1	96.7%	101%	104%	104%	106%	117%	97.3%	93.4%	102%	115%	102%	95.8%	99.6%	–	116%	98.2%	105%	97.7%	93.3%	99.3%
O=C1CSC(=S)N1Cc1cccnc1	101%	109%	85.7%	78.4%	106%	83.9%	36.8%	95.4%	44.6%	53.6%	25%	7.08% (active)	102%	106%	–	107%	120%	59.5%	85.1%	93.6%
CN=C(N)N/N=C(\C)c1ccc2c(c1)Cc1ccccc1-2	10.7%	-39.1% (active)	-85% (active)	-73.3% (active)	-97.9% (active)	-8.45% (active)	12.2%	-66.4% (active)	-77.9% (active)	-100% (active)	-85.9% (active)	-81.5% (active)	-85% (active)	-67.5% (active)	-28.4% (active)	-44.2% (active)	-51.9% (active)	-70.3% (active)	-96.1% (active)	–
Nc1nc(N)c2cc(Sc3cccc(C(F)(F)F)c3)ccc2n1	40.3%	57.6%	37.1%	61.3%	14.9%	28.5%	35.4%	12.7%	19.2%	-75.9% (active)	28.6%	8.39% (active)	31.5%	45.3%	42.8%	29.5%	–	27.4%	13.6%	28.6%
Cc1cccc2c(N)c3ccccc3nc12	-39.6% (active)	-9.22% (active)	-2.56% (active)	-7.52% (active)	-17.4% (active)	-20.4% (active)	-36% (active)	-68.6% (active)	-9.45% (active)	-48.2% (active)	6.74% (active)	6.25% (active)	-37.2% (active)	-24.2% (active)	-48.2% (active)	-1.12% (active)	5.09% (active)	-22.2% (active)	-55% (active)	–
NC(=S)N/N=C\c1nccc2c(N)cccc12	15.6%	-5.48% (active)	4.54% (active)	-7.04% (active)	3.27% (active)	19.8%	6.31% (active)	12.4%	14.2%	16.2%	11%	14.2%	3.21% (active)	49%	35.8%	8.21% (active)	-15.5% (active)	7.45% (active)	–	–
COC(=O)[C@]1(C)CCC[C@]2(C)c3ccc(C(C)C)cc3C(=O)[C@@H](Br)[C@@H]12	90.3%	81.7%	118%	94.3%	106%	82.6%	80.8%	90.1%	94.8%	106%	102%	72.4%	–	82.9%	74.2%	102%	91.4%	92.5%	90.6%	98.2%
CN(C)c1ccc(/C=C/c2ccnc3ccccc23)cc1	58.6%	23.5%	97.3%	61.8%	21.7%	27.2%	-24% (active)	24.7%	54.7%	40.6%	78.1%	25.1%	60.2%	57.4%	–	70%	31.7%	41.9%	44.3%	47.2%
CN(C)CC(C)(CN(C)C)C(=O)/C=C/c1c(Cl)cccc1Cl	45.9%	11.1%	70.6%	94.6%	57.9%	40.1%	-80.9% (active)	80.6%	-44% (active)	101%	36.4%	-8.43% (active)	-67.2% (active)	–	-80.8% (active)	–	78.2%	52.5%	12.7%	-2.86% (active)
CCCCCCCCCCCC[N+]1(CCCCCCCCCCCC)CCCC(C)C1 (stereo not given)	-91.9% (active)	-77% (active)	-85.9% (active)	-96.3% (active)	-90.7% (active)	-86.5% (active)	-90.1% (active)	-98.6% (active)	-98.4% (active)	-98.8% (active)	-83.8% (active)	-79.1% (active)	-75.1% (active)	-82.6% (active)	–	-87.7% (active)	-77.1% (active)	-96.2% (active)	-97.3% (active)	-99.6% (active)
COc1ccc2nc3cc(Cl)ccc3c(NCCCCCN3CCCCC3)c2c1	-49.1% (active)	-39.8% (active)	-34% (active)	-31.6% (active)	-62.9% (active)	-56.4% (active)	-71.6% (active)	-33.1% (active)	-73.4% (active)	-89.4% (active)	-3.46% (active)	-13.9% (active)	-84.7% (active)	–	-72.1% (active)	-36.4% (active)	43.2%	-74.8% (active)	-81.9% (active)	-89.7% (active)
